Assay outcomes deposited in PubChem BioAssay by Broad Institute.
MITF act = increases MITF-driven TRPM1 promoter luciferase signal. SK-MEL-5 TRPM1-promoter luciferase, 24 h; % of positive control, neutral wells = 0. activation, % at 12.5 µM. actives 0.75% (n = 300,000);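 active = mean activation of at least 80% with every replicate also reaching 80%; inconclusive = mean reaches 80% but some replicate falls short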;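 also: 0% = neutral control wells and 100% = parthenolide positive control wells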
C2C12 statin = protects C2C12 myotubes from simvastatin toxicity. ATP luminescence, 48 h; scaled: DMSO 0, geranylgeraniol control 100. rescue of ATP level, % at 7.49 µM. actives 0.78% (n = 330,000);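 active = mean ATP rescue above about 67%, or every replicate alone reaching that limit, limit read from the data, passing the limit was not always enough; inconclusive = no clear call, values can overlap the other calls; inactive = mean under the limit and some replicate under it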;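 also: myotubes were challenged with 10 µM simvastatin during compound exposure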
esBAF inh = blocks esBAF chromatin remodeling in mouse ES cells | Bmi1-luciferase knock-in reporter, 24 h; 100% = twice the neutral-well signal | reporter increase, % at 12.5 µM | actives 2% (n = 350,000); in the data active = activation above about 40%; inconclusive = no clear call, values can overlap the other calls;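 also: 0% = median of the plate's neutral control wells and 100% = double that signal; a rise in the Bmi1 reporter signal indicates esBAF inhibition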
Wnt bcat act = activators of Wnt/beta-catenin signaling; actives 1.2% (n = 300,000); AID 743398; Wnt/beta-catenin reporter cell assay, activator, plate reader; activation, % at 9.35 µM; in the data active = activation above about 30%, passing the limit was not always enough; inconclusive = no clear call, values can overlap the other calls;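 also: 0% = neutral control wells and 100% = positive control wells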
Numbers without * were called inactive. This is a sample that favours compounds with a hit; in the whole collection about 3% have one here.

What do the screens show for `CCCNC(=O)COC(=O)c1ccc(OCC(=O)Nc2ccccc2OC)c(OC)c1`?
MITF act: 17.7; C2C12 statin: -1.4; esBAF inh: 3.2; Wnt bcat act: -4.8

Results for CCn1c(SCC(=O)c2ccccc2)nnc1-c1cnccn1 ?
C2C12 statin: -2.0; esBAF inh: 50.0*; Wnt bcat act: 35.9*

Results for O=c1c(-c2ccc(O)cc2)coc2cc(O)cc(O)c12 ?
MITF act: 99.6*; C2C12 statin: 17.1; esBAF inh: 57.2*; Wnt bcat act: 44.4*

How did COC(=O)C1(C)Nc2ccccc2C(=O)N1c1ccccc1OC (stereo unspecified) do in these assays?
MITF act: 4.4; C2C12 statin: 11.0; esBAF inh: -4.4; Wnt bcat act: 2.6

How did C[C@@H]1CN([C@H](C)CO)C(=O)Cc2cc(NC(=O)CCCCCC(=O)Nc3ccccc3N)ccc2O[C@H]1CN(C)Cc1ccc(-c2ccccc2)cc1 do in these assays?
C2C12 statin: 135.2*; esBAF inh: 38.8

Results for C[C@@H]1CN([C@@H](C)CO)C(=O)c2cc(NC(=O)CCC(F)(F)F)ccc2O[C@@H]1CN(C)CC1CC1 ?
C2C12 statin: -2.6; esBAF inh: -3.5

Results for CO[C@H]1CN(C)C(=O)c2cc(NS(C)(=O)=O)ccc2OC[C@@H](C)N(Cc2cccnc2)C[C@@H]1C ?
C2C12 statin: 3.8; esBAF inh: -3.6

What do the screens show for `O=C(N=Nc1c(O)[nH]c2ccccc12)c1ccc2c(c1)OCO2`?
MITF act: -0.1; Wnt bcat act: 45.5*

What do the screens show for `COc1ccncc1-c1ccc(C2=CC(=O)CC(C)(C)C2=O)cc1`?
C2C12 statin: -9.3; esBAF inh: 65.2*; Wnt bcat act: 1.0

What do the screens show for `Cc1ccc(/C=C/C(=O)c2ccc(O)cc2)cc1`?
MITF act: 72.6; Wnt bcat act: 0.1

What do the screens show for `c1ccc2sc(N3CCCCC3)nc2c1`?
MITF act: 47.3; C2C12 statin: -1.2; esBAF inh: 48.9*; Wnt bcat act: 16.5

Results for C[C@H]1CN([C@@H](C)CO)C(=O)c2cccc(NS(=O)(=O)c3ccccc3)c2O[C@H]1CN(C)Cc1ccc(Oc2ccccc2)cc1 ?
C2C12 statin: inconclusive; esBAF inh: -1.8

How did COCCN1CCN(C(=O)c2cc(COc3cc(C)ccc3C)on2)CC1 do in these assays?
MITF act: 45.2; C2C12 statin: -6.2; esBAF inh: 72.7*; Wnt bcat act: 1.0

How did COc1cc(C)ccc1OCc1cc(C(=O)NCCN2CCCC(O)C2)no1 (stereo unspecified) do in these assays?
MITF act: 24.1; C2C12 statin: 5.6; esBAF inh: -1.4; Wnt bcat act: -3.9

How did CC(=O)Nc1ccc(-c2cc(NC(C)=O)n(-c3ccccc3)n2)cc1 do in these assays?
MITF act: 1.6; C2C12 statin: -8.8; esBAF inh: -6.8

What do the screens show for `COC(=O)c1ccc(NC(=O)C2CC3CCC2C3)cc1` (stereo unspecified)?
MITF act: 98.3*; C2C12 statin: -17.0; esBAF inh: 46.8*; Wnt bcat act: -2.4

Results for Cc1csc(NC(=O)c2ccccc2O)n1 ?
MITF act: 26.7; C2C12 statin: 7.7; esBAF inh: 36.4

How did CC(C)Oc1cc(F)ccc1-c1cc(C(=O)NC2CCCCC2)[nH]n1 do in these assays?
C2C12 statin: -4.2; esBAF inh: -4.3; Wnt bcat act: -3.8

How did CCOC(=O)c1cnn2c(C)cc(-c3ccc(F)cc3)nc12 do in these assays?
MITF act: 90.6*; C2C12 statin: -0.8; esBAF inh: 12.4

How did COCn1c(-c2ccc(OC)c(OC)c2)nc2ccccc21 do in these assays?
C2C12 statin: -2.5; esBAF inh: 47.3*

How did Cc1c(C(=O)Nc2cnccn2)oc2ccccc12 do in these assays?
MITF act: 7.1; C2C12 statin: -89.2; esBAF inh: 61.2*; Wnt bcat act: 4.8

Results for CCn1nc(C(=O)OCC(=O)Nc2nc(-c3ccc(OC)cc3)cs2)c2ccccc2c1=O ?
MITF act: 68.2; C2C12 statin: -4.7; esBAF inh: 56.8*

Results for C[C@H](CO)N1C[C@H](C)[C@H](CN(C)C(=O)Nc2ccc(C(F)(F)F)cc2)OCCCC[C@H](C)Oc2ccc(N(C)C)cc2C1=O ?
C2C12 statin: -51.5; esBAF inh: -2.9

Results for C[C@@H]1CN([C@@H](C)CO)C(=O)c2cc(C#C[C@@H](C)O)cnc2O[C@@H]1CN(C)C(=O)CN1CCOCC1 ?
C2C12 statin: 5.2; esBAF inh: 0.9

What do the screens show for `CCC(Oc1ccccc1)C(=O)N(CC)CC(=O)NCc1ccc(F)cc1` (stereo unspecified)?
MITF act: -0.3; Wnt bcat act: 0.9

Results for C[C@@H]1CN([C@@H](C)CO)C(=O)c2cccc(NS(=O)(=O)c3ccc(Cl)cc3)c2O[C@@H]1CN(C)S(=O)(=O)c1ccc(F)cc1 ?
C2C12 statin: 0.1; esBAF inh: -4.2

How did Cc1ccc(S(=O)(=O)N2C[C@H](O)COC[C@@H]3O[C@H](CC(=O)NCC4CCCCC4)CC[C@H]32)cc1 do in these assays?
C2C12 statin: -7.7; esBAF inh: -2.0

Results for CO[C@H]1CN(C)C(=O)c2cc(NC(=O)Nc3ccccc3)ccc2OC[C@@H](C)NC[C@H]1C ?
C2C12 statin: -1.1; esBAF inh: 1.1

How did COc1cc(OC)cc(C(=O)Nc2ccc3nc4n(c(=O)c3c2)CCCCC4)c1 do in these assays?
MITF act: 42.7; C2C12 statin: -36.1; esBAF inh: 52.8*; Wnt bcat act: 19.7

What do the screens show for `O=C(Oc1ccc(-c2cnc3ccccc3n2)cc1)c1ccc(Br)o1`?
MITF act: 58.5; C2C12 statin: 1.7; esBAF inh: 12.1; Wnt bcat act: 33.8*

Results for COc1ccc(Cc2nc3ccc(C(=O)N(C)Cc4nccs4)cc3o2)cc1OC ?
MITF act: -8.1; C2C12 statin: 15.8; esBAF inh: -2.4; Wnt bcat act: -2.4

Results for Cc1cccc(Nc2nc(N)nc(CN3CCN(c4ccccc4F)CC3)n2)c1 ?
MITF act: -3.6; C2C12 statin: 80.9*; esBAF inh: -1.9; Wnt bcat act: -5.8

Results for COc1ccc(-c2noc(COc3ccccc3OC)n2)cc1OC ?
C2C12 statin: 21.0; esBAF inh: 27.1; Wnt bcat act: 3.0

Results for CCOC(=O)c1cc(OCC)c2c(ccc3ccccc32)n1 ?
C2C12 statin: 4.9; esBAF inh: -9.6; Wnt bcat act: 110.7*

How did CCOC(=O)c1cnc2c(ccc3ccccc32)c1NCCO do in these assays?
MITF act: 11.1; esBAF inh: 35.6; Wnt bcat act: -11.9

How did CC(C)CC#Cc1ccc2c(c1)O[C@H](CN(C)Cc1ccccn1)[C@H](C)CN([C@H](C)CO)S2(=O)=O do in these assays?
C2C12 statin: -29.0; esBAF inh: 1.7

Results for C[C@H]1CN([C@@H](C)CO)C(=O)c2cc(N(C)C)ccc2O[C@@H]1CN(C)S(=O)(=O)c1cccs1 ?
C2C12 statin: 44.6; esBAF inh: -2.5

How did COCC(=O)Nc1nnc(-c2cccs2)s1 do in these assays?
MITF act: 16.9; C2C12 statin: 3.1; esBAF inh: -8.6; Wnt bcat act: 7.2

What do the screens show for `O=C(c1ccc(Cl)c([N+](=O)[O-])c1)N(Cc1ccccc1)C1CCS(=O)(=O)C1` (stereo unspecified)?
MITF act: -5.3; Wnt bcat act: -2.8

Results for C[C@@H]1CCCCO[C@@H](CN(C)C(=O)NC2CCCCC2)[C@H](C)CN([C@@H](C)CO)C(=O)c2cc(NS(=O)(=O)c3ccc(F)cc3)ccc2O1 ?
esBAF inh: 7.1

How did Cc1ccc(C)c(S(=O)(=O)NC(C)C(=O)Nc2ccc(-c3nc4ccccc4s3)cc2)c1 (stereo unspecified) do in these assays?
MITF act: 50.4; C2C12 statin: 1.5; esBAF inh: 51.6*; Wnt bcat act: 13.5

How did C[C@H]1CN([C@@H](C)CO)C(=O)c2cc(NC(=O)Nc3ccccc3)ccc2O[C@H]1CN(C)C(=O)Nc1ccc2c(c1)OCO2 do in these assays?
esBAF inh: -4.7

How did COCCCNC(=S)Nc1ccc(C)cc1 do in these assays?
MITF act: -0.9; C2C12 statin: 1.8; esBAF inh: -4.0; Wnt bcat act: 0.1
